# Only some compounds are listed: those with a hit (about 2.8% of all), similar ones and a draw of the others.
# MBNL1 CUG block – inhibitors of human MBNL1 binding to CUG repeat RNA | AID 2675 | hit rate 0.036% among 280,000 | Potency, µM (doses to about 57.5 µM), without a hit: top-dose activity change, negative = inhibition, most hits filed as inhibitors | TR-FRET MBNL1-His/biotin-(CUG)12 binding, 665/545 ratio; active = well fitted inhibition curve with a large enough effect in the signal ratio, with a control signal flat, not every such curve was filed as active; inconclusive = small, poorly fitted or top-dose-only effect, or effect the other way, or a change in a side signal; inactive = no such curve, though single readings can be large or run the other way; the % refers to the signal ratio; also: potency is read from the fitted curve at half-maximal effect; % is scaled to controls: 0 for no effect and ±100 for the full control effect
#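 His-tagged MBNL1 binding to biotinylated (CUG)12 RNA was measured by TR-FRET using terbium anti-His antibody (0.055 ng/ul final) and streptavidin-XL665 (5 nM final). Compounds were titrated 92 nM to 58 uM; 60 min at room temperature.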
# a7 integrin act – activators of alpha7 integrin expression for muscular dystrophy; alpha7betagal myoblasts, beta-gal FDG fluorescence, 48 h; Potency, µM (doses to about 38.3 µM), without a hit: at the top dose activation, hits mostly activators; hit rate 0.064% among 350,000;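 also: potency is read from the fitted curve at half-maximal effect; 100% = response of the positive control SU9516; nearly all actives have a fitted effect of over 60% in size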
#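 alpha7betagal+/- myoblasts (passage 13, 250/well) treated 48 h at 37C with compounds at 1:260 dilution of DMSO stock. Lysed, then beta-galactosidase activity read as FDG fluorescence (ex 480/em 540) after 30 min, with pre-read for autofluorescence.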
# PTHR1 agonist – PTHR1 (human) receptor agonism | hit rate 0.075% among 410,000 | HEK293 GP2 PTHR1 cells, GloSensor cAMP luminescence, 1 h | Q03431 | Potency, µM (highest dose often 115 µM), inactives show at the top dose activation, usual class: activators; also: potency is read from the fitted curve at half-maximal effect; nearly all actives have a fitted effect of over 55% in size
# Target sequence (Q03431 whole entry, looked up): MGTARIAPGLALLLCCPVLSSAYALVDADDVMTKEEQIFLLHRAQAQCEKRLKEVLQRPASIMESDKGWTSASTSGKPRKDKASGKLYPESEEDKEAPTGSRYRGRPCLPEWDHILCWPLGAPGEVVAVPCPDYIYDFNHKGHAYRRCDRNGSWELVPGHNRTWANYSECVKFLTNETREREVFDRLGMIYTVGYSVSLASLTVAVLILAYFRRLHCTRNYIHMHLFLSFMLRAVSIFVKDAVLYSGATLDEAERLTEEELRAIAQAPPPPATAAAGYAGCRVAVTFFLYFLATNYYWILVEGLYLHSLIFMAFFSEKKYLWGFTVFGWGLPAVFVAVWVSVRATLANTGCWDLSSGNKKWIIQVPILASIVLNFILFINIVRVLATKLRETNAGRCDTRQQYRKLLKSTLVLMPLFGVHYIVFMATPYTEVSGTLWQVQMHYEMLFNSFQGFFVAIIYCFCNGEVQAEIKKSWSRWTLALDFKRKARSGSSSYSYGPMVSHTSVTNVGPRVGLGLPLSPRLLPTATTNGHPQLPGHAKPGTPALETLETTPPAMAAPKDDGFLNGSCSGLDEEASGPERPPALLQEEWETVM
#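 HEK-293-derived GP2 cells expressing PTHR1 and a GloSensor cAMP reporter, 3,000/well, plated overnight, given luciferin plus IBMX (each 0.5 mM as added) for 1 h at 37 °C, then compound for 1 h at 37 °C. Luminescence was read after 15 min at room temperature.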
# DRD3 agonist – D3 dopamine receptor (human) agonism; max activation, %; P35462; AID 652048; D3R DiscoveRx beta-arrestin cells, luminescence, 90 min; hit rate 0.58% among 410,000; in the data active = max activation above about 30%; also: 0% is about no effect
#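 Agonist-mode cell screen: cells plated at 1500/well and incubated overnight at 37 °C, then exposed to library compounds for 90 min at 37 °C. Detection reagent was added for 30–60 min at room temperature, and luminescence was read.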
# CBFb RUNX1 block – inhibitors of human CBF-beta and RUNX1 interaction. Q01196+Q13951. AlphaScreen CBFb-His/RUNX1-biotin binding, biochemical. Potency, µM (doses to about 59.8 µM), for the others: top-dose activity, negative = inhibition, actives largely listed as inhibitors. 230,000 tested, under 10 active. AID 1477; also: % of control where 0% means no effect
#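 Inhibition was taken as any reduction in AlphaScreen signal from the CBF-beta–RUNX1 pair (His and biotin tags, 30 nM each), measured after compound (15 min) and bead (90 min) incubations at room temperature.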
# DRD3 antagonist – antagonists of human D3 dopamine receptor; P35462; D3R cells, DiscoveRx beta-arrestin luminescence, antagonist mode; stronger effect = lower value; max response, negative = inhibition, %; hit rate 2.5% among 360,000; AID 652054; in the data active = max response below about -50%; inconclusive = no clear call, values can overlap the other calls; also: % is scaled to controls: 0 for no effect and ±100 for the full control effect
#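 Cells plated overnight at 1500 cells/well, then exposed to library compounds with dopamine controls for 90 minutes at 37 degrees C. DiscoveRx reagent added for 30–60 minutes at room temperature; luminescence read, quantitative HTS format.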
# * marks the source's active call; other numbers are inactive results; i = inactive; ? = inconclusive; · = not tested or not shown; ! = not confirmed by another sample; [ ] = dose if it differs, or a comment. Unless noted, calls follow the shape of the dose curve; as a rule, active = well fitted curve in the direction sought with a large enough effect; inconclusive = small, poorly fitted or top-dose-only effect, or another doubt; inactive = no such curve, though single readings can be large; an effect the other way counts as inactive or inconclusive.
SMILES,MBNL1 CUG block,a7 integrin act,PTHR1 agonist,DRD3 agonist,CBFb RUNX1 block,DRD3 antagonist
CCN1CCCC1CNC(=O)c1cc(NC(C)=O)c(N(C)C)cc1OC (stereo not drawn),10%,14%,i,-9,-1%,-88*
NC(=O)COCCN1CCN(C(c2ccccc2)c2ccc(Cl)cc2)CC1 (stereo not drawn),·,·,·,-25,·,·
CC(=O)NC(c1ccc(F)c(F)c1)c1nc(-c2ccccc2)cs1 (stereo not drawn),·,·,i,-4,·,8
N[C@@H](Cc1ccc(O)cc1)c1nnc([C@H](CO)NC(=O)C2CCNCC2)o1,-11%,-14%,i,33*,22%,5
CCCN(CCC)CCCNC(=O)C1CCC(CNS(=O)(=O)c2ccc(NC(C)=O)cc2)CC1 (stereo not drawn),·,·,i,6,·,·
Cc1ccc(S(=O)(=O)N2CCC[C@H]2C(=O)NC2CCCCC2)cc1,·,16%,-20%,3,·,16
OC(CNCc1ccc(Cl)cc1)C(F)(F)F (stereo not drawn),-2%,0%,-16%,-3,-2%,-3
COc1ccccc1N1CCN(Cc2ccc(-c3ccccc3[N+](=O)[O-])o2)CC1,4%,1%,i,-16,·,-86*
Cn1c(N)c(C(=O)COC(=O)c2ccccc2C(=O)c2ccccc2)c(=O)n(C)c1=O,·,8%,-22%,0,·,-13
CNC[C@@H](C)NC[C@@H](Cc1ccccc1)NCCc1ccccc1,8%,-36%,13%,-3,·,-86*
O=C(CCc1nc2ccccc2s1)Nc1cccnc1,-3%,12%,-12%,-1,-13%,19
CCN(CC)CCOC(=O)/C=C/c1ccccc1,·,19%,-25%,-17,-8%,-63*
COc1ccc(C2CC(=O)Oc3c(C(CCN4CCN(c5ccccc5)CC4)c4ccc(N(C)C)cc4)c(OC)cc(OC)c32)cc1 (stereo not drawn),2%,3%,-11%,-47,·,-84*
COc1cccc2c1cc1c(=O)n(CC(=O)N3CCN(c4cc(Cl)ccc4C)CC3)nc(C)n12,·,·,-1%,15,·,·
CCN1CCN(c2nc(Nc3cccc(C)c3)nc(N)c2[N+](=O)[O-])CC1,-6%,7%,-12%,-46,1%,-65*
Cc1cnc(C(=O)OCC(=O)NC(C)CCc2ccccc2)cn1 (stereo not drawn),·,-8%,i,6,0%,-4
CC(=O)c1cc2cccc(OC3(C)CCN(Cc4ccc(-c5ccccn5)cc4)C3)c2o1 (stereo not drawn),·,·,-12%,-10,·,-53*
COC(=O)CN(c1cc(Cl)ccc1OC)S(=O)(=O)c1ccc(C)cc1,0%,-33%,i,-7,20%,-16
Cc1ccc(NC(=O)Cn2c(=O)c3ccccc3n3nncc23)cc1,·,·,-27%,-6,·,·
COc1ccc(C(CNC(=O)c2ccc(OC)c(S(=O)(=O)N3CCCC3)c2)N2CCCC2)cc1 (stereo not drawn),·,-37%,-13%,-23,·,-83*
CCC(=O)Nc1cc(C(=O)NCC2CCCN2CC)c(OC)cc1N(C)C (stereo not drawn),-3%,-11%[7.66 µM],27%[57.5 µM],-38,5%,-91*
CN1CCN(C(=O)c2ccccc2N(Cc2ccccc2)S(=O)(=O)c2ccccc2)CC1,-8%,10%,-25%[57.5 µM],-57,1%,-60*
C#CC(=O)N(c1cc(OC)ccc1OC)C(C(=O)NC1CCCC1)c1cccs1 (stereo not drawn),-9%,?,-28%,-6,0%,-62*
COc1ccc(N(CC(C)C)S(=O)(=O)c2nnc(NC(=O)c3cccs3)s2)cc1,·,·,-29%,-24,·,·
CCc1ccccc1NS(=O)(=O)c1ccc(OC)c2ncccc12,7%,2%,-57%,31*!,·,80
CCCCNC(=O)c1onc(CSc2ccccc2)c1C(=O)NCCCC,·,8%,i,42*,·,0
COc1ccc(N=Nc2cc(C)c(O)c(CN3CCCCC3)c2)cc1,21%,-6%,i,-2,?,3
CN(C)c1ccc2nc3ccc(=O)cc-3sc2c1,·,-64%,-87%,-6,·,-17
COc1ccccc1N=Cc1nc(-c2ccccc2)oc1OC(C)=O,-7%,-29%,-39%,1,12%,-56*

# From PubChem
